Experimental data reported in PubChem BioAssay AID651812 (National Center for Advancing Translational Sciences (NCATS), 2012).
Hit rate of the full screen: of about 2,100 compounds, about 650 (31%) were called active. Roughly 16% stayed inconclusive and do not appear here. The call rests on the fitted dose curve; in most records, active means well fitted inhibition curve with a large enough effect; inconclusive means small, poorly fitted or top-dose-only effect; inactive means flat fitted curve, though single readings scatter. Some of the results follow.

Test: qHTS for inhibitors of Vif-A3G interactions: Cherry picks; further: nearly all actives have a fitted effect of over 80% in size; on activity, negative = fluorescence increase: % of control where 0% means no effect
Conditions: HeLa A3G-eYFP + Vif (tagged APOBEC3G with the HIV-1 protein that degrades it), 24 h; Potency: eYFP fluorescence increase; series mostly up to 36.9 µM; activity, negative = fluorescence increase: at the top concentration
How it was run: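 HeLa cells stably expressing A3G-eYFP and Vif, cultured overnight then exposed to compounds at several concentrations for 24 hours at 37 C, 5% CO2; cellular yellow fluorescence (488 nm ex, 500-530 nm em) imaged on Acumen, MG132 positive control.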
Potency means the concentration at half of the fitted maximal effect.

Potency, active:
CC[n+]1c(C=C2C=C(C)OC(C)=C2)sc2ccccc21 8.2 µM
Cc1[nH]c2ccccc2c1/C=C/C(=O)c1ccccc1 23.1 µM
CCCCNc1c(-c2ccc(SC3CCCCC3)cc2)nc2cnccn12 2.8 µM
CCN1/C(=C/c2cccc[n+]2C)Sc2ccc(OC)cc21 16.4 µM
CN(C)c1ccc(/C=C/c2ccnc3ccc(-c4ccccc4)cc23)cc1 18.4 µM
CN(C)c1ccc(/C=C2\Oc3ccc(C#Cc4cccc(N)c4)cc3C2=O)cc1 14 µM
COc1cc(N2CCCC2)c(OC)cc1/C=C1/NC(=S)NC1=O 2.5 µM
Cn1cccc1/C=C1\SC(=O)N(c2ccc(O)cc2)C1=O 20.6 µM
Cc1cc(C)c(/C=C2\C(=O)Nc3ccccc32)[nH]1 18.4 µM
COc1ccc(O)c(C(=O)c2coc(=N)c(C(=O)Nc3ccc(SC(F)F)cc3)c2)c1 23.1 µM
O=[N+]([O-])c1ccc(N/N=C/c2c[nH]c3ccccc23)cc1 11.6 µM
CN(C)c1ccc(C=Cc2nccc3ccccc23)cc1 17.7 µM
COc1ccc2[nH]c3c(c2c1)CCNC3c1ccc([N+](=O)[O-])o1 (stereo unspecified) 18.4 µM
COc1ccc2nc3ccccc3nc2c1NC(=O)c1ccc(Cl)cc1 20.6 µM
Cc1ccc(NC(=O)/C=C/c2ccc([N+](=O)[O-])s2)cc1 7.31 µM
O=[N+]([O-])c1ccc(/C=N/Nc2ccc3ccccc3c2)o1 4.44 µM
COc1ccccc1-c1noc(-c2ccc(NCc3ccco3)c([N+](=O)[O-])c2)n1 23.1 µM
COc1ccc(/C=C/C=C2\NC(=S)NC2=O)cc1 6.51 µM
CCN(CC)c1ccc(/C=C(/C#N)c2nc3ccccc3[nH]2)c(OC(C)C)c1 0.58 µM
COc1ccc2c(c1)N(C)/C(=C/c1cccc[n+]1C)S2 14 µM

activity, negative = fluorescence increase, inactive:
Fc1cccc(Cc2c(-c3ccco3)nc3ccc(Br)cn23)c1 -9.28%
CCOC(=O)c1c(-c2ccc(C)cc2)csc1NC(=O)/C(C#N)=C/c1ccc(O)c(OC)c1 -17.2%
CCn1cc2nc(SCC(=O)Nc3ccc(C)cc3C)n(Cc3ccc(C)cc3)c(=O)c2n1 -5.28% [at 46.1 µM]
COc1ccc(/C=N/n2cc(-c3ccccc3)nc2N)cc1 -2.95%
COc1ccc(-n2cc3c(-c4cccc(Br)c4)nnc(C)c3n2)cc1 -8.67% [at 46.1 µM]
Cc1nc(CSc2nsc(/C=C/N(C)C)c2C#N)cs1 -3.04%
CC(C)n1cc(/C=C2\NC(=O)N(c3cccc(Cl)c3)C2=O)c2ccccc21 -21.4%
Cc1nc(-c2ccc(Cl)cc2)sc1C(=O)NN 0.88%
Cc1ccc(-n2c(=O)c3ccc(C(=O)NCc4ccccc4Cl)cc3n(CC(=O)Nc3cccc(Cl)c3)c2=O)cc1 -3.23% [at 46.1 µM]
Cn1c(=O)[nH]c(=O)c2c1nc(Br)n2Cc1cccc(Br)c1 -5.77%
CCOC(=O)CSc1nc2c(c(=O)[nH]1)C(C)(CC)Cc1ccccc1-2 (stereo unspecified) 6.71% [at 46.1 µM]
O=C(NCc1ccccc1)C1Cc2c(-c3ccc(Cl)cc3)ccnc2O1 (stereo unspecified) -5.56%
CCC(=O)Nc1nc2ccc(NC(=O)c3cc(OC)c(OC)c(OC)c3)cc2s1 0.0932%
O=C(Cn1nc2c(cc1=O)CCCC2)NCc1ccc(Cl)cc1 -16.5% [at 46.1 µM]
Cc1c(CCCl)c(Cl)n2c(nc3ccccc32)c1C#N -5.86%
CCn1c(O)c(/C=N/NC(=O)c2ccncc2)c(=O)n(CC)c1=S 9.98% [at 46.1 µM]
O=C(Cn1ncc(Cl)c(Cl)c1=O)NC(=O)NC1CCCCC1 0.0571%
Cc1ccc(NC(=S)N/N=C2\CCCCC2C)cc1 (stereo unspecified) -7.25% [at 46.1 µM]
Brc1ccc2c(c1)C(c1cccnc1)=NNC(c1cccs1)=N2 -2.51%
COc1cc(-c2noc(C)c2/C=C/c2cccc([N+](=O)[O-])c2)cc(OC)c1OC -7.09%
O=C(N/N=C/c1ccc(Cl)cc1)c1cc2c(s1)-c1ccccc1CC2 -9.15%
C=CCOC(=O)C1=C(C)NC(C)=C(C(=O)OCC=C)C1c1cn(-c2ccccc2)nc1-c1ccco1 3.24%
O=C(N/N=C/c1ccc([N+](=O)[O-])o1)c1cn2ccc3ccccc3c2n1 -24.5%
COc1ccc(OC)c(NC(=O)Cn2cnc3onc(-c4ccc(Cl)cc4)c3c2=O)c1 2.25% [at 46.1 µM]
CCOc1ccccc1N1CC(c2nc3ccccc3n2Cc2c(C)cc(C)cc2C)CC1=O (stereo unspecified) -1.13% [at 46.1 µM]
CCC/C=N/NC(=O)c1[nH]c2c([N+](=O)[O-])cccc2c1C -10.4%
O=C(OCCC12CC3CC(CC(C3)C1)C2)c1ccc(NCc2cc(O)ccc2O)cc1 -3.77%
COc1cc(/C=C/C(C)=NNc2ccccc2)ccc1O -7.3%
CNc1cncc(-c2cc(C)c(O)c(C)c2)n1 -3.27%
COCCNC(=S)N/N=C(\C)c1ccccc1O -20.4% [at 46.1 µM]
O=C(CN1c2ccccc2Sc2ccccc21)NNC(=O)Nc1cccc(Cl)c1 -2.17%
